Source: PubChem BioAssay (several laboratories)
Compounds with a hit are over-represented: about 4.1% of the library has one in this group of screens.
IDE cell activ: boosts human insulin-degrading enzyme activity in HEK cells | P14735 | FAbeta-B cleavage, fluorescence polarization; 0% vehicle, 100% cell-free pure enzyme wells | activation, % at 5.96 µM | 340,000 tested, 0.073% active | AID 493087;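 active = activation above the mean of all tested compounds plus 3 SD, set per screening campaign, cut at about 17% in these data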
Target sequence (P14735 whole entry, looked up): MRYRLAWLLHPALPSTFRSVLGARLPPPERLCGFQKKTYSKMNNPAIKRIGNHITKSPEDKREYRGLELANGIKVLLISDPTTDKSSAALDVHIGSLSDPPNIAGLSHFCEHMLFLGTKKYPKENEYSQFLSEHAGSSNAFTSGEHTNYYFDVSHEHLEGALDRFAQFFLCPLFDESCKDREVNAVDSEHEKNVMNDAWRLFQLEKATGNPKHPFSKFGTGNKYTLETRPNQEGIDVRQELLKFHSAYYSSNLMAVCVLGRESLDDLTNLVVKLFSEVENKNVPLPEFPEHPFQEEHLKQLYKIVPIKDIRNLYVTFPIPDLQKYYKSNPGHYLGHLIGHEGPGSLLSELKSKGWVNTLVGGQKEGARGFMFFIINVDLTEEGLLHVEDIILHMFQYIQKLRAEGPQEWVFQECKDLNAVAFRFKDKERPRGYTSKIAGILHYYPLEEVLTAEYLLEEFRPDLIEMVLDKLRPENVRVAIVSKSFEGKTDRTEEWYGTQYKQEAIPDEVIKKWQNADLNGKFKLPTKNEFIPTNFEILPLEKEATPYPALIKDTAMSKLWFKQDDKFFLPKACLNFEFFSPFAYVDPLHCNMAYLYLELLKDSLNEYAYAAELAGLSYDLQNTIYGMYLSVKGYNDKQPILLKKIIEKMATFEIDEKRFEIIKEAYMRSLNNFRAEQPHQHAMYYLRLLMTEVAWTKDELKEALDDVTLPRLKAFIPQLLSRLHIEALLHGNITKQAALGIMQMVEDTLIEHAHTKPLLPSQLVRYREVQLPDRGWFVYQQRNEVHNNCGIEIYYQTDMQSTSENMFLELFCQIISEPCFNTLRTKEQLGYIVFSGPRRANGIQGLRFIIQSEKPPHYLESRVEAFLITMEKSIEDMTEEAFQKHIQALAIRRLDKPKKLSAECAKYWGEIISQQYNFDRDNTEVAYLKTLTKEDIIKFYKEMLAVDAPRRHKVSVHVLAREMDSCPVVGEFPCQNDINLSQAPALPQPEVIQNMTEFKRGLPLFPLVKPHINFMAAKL
PolyA inh: inhibitors of polyadenylation in S. cerevisiae. S. cerevisiae SKY197-pL101 polyadenylation reporter, beta-gal luminescence; efflux-impaired pdr1/pdr3 knockout yeast; score 100 = 6 SD above DMSO. 300,000 tested, 0.02% active. AID 1875. activity score, % at 12 µM;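 active = lowest replicate activity score at least 50, where 100 means six control SD above control mean; inconclusive = lowest score under 50 but half or more replicates reach 50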;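 also: yeast exposed to compound for 9 h at 30 °C; higher score means more reporter readthrough which indicates perturbed polyadenylation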
PfM18AAP inh: PfM18AAP enzyme inhibition; recombinant PfM18AAP, H-Glu-NHMec fluorogenic cleavage; inhibition, % at 7.35 µM; 290,000 tested, 1.2% active; AID 1822;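 active = inhibition above the campaign mean inhibition over all tested compounds plus 3 SD, cut at about 28% in these data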;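 also: 0% = plate median of test compound wells and 100% = 2 mM ZnCl2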
IDE inh: cellular human IDE inhibition. HEK cells, FAbetaB cleavage, fluorescence polarization. inhibition, % at 5.59 µM. 320,000 tested, 0.41% active. AID 434962;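 active = percent inhibition above the average of all tested compounds plus 3 SD, set per screening campaign, cut at about 16% in these data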;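 also: IDE supplied by intact live HEK cells; FP after avidin binding of uncleaved biotin substrate so inhibition keeps polarization high; 0% = DMSO wells and 100% = 60 µM reference IDE inhibitor Ii1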
ALR H2O2 inh: human ALR oxidase inhibition via reduced H2O2; P55789; purified ALR, DTT oxidation, H2O2 HRP-luminol luminescence; inhibition, % (no concentration beside the values); 290,000 tested, 3.8% active; AID 485317;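 active = mean replicate inhibition above about 79%, with every replicate also reaching it, limit read from the data; inconclusive = only one of the two criteria met; inactive = mean below limit and not every replicate reaching it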
CaV13 FRET inh: Disruptors of the CACNA1D IQ motif to Ca2+-dependent inactivation inhibitor domain association, primary screening, Förster resonance energy transfer in intact living …; HEK cells, CFP/YFP FRET ICDI-IQ, plate reader, 10 min; percent FRET-ratio fall versus neutral wells; inhibition, % at 12.3 µM; 340,000 tested, 0.098% active;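 active = mean replicate inhibition of at least 30% and at least 1% of replicates passing that level; inconclusive = only one of the two criteria is met; inactive = neither criterion is met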;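 also: 0% = median of the neutral control wells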
IDE inh confirm: confirmation of human insulin-degrading enzyme inhibitors in cells. shares compounds with IDE inh. HEK cells, FAbetaB cleavage, fluorescence polarization. inhibition, % at 5.59 µM. 1,200 tested, 51% active. AID 435028;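 active = mean inhibition across triplicate wells above the cutoff set by the earlier primary insulin-degrading enzyme screen, cut at about 16% in these data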;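 also: 0% = DMSO wells and 100% = 60 µM reference IDE inhibitor Ii1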
HEK293 tox: counter-screen for IDE inhibitors: cytotoxicity in HEK cells | shares compounds with IDE inh | HEK293 cytotoxicity, ATP luminescence | inhibition, % at 5.59 µM | 1,200 tested, 28% active | AID 449730; in the data active = inhibition above about 22%;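 also: 0% = vehicle wells and 100% = reference cytotoxic drug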
Active calls of the source: *; ? = inconclusive; nt = not tested or not shown.

SMILES	IDE cell activ	PolyA inh	PfM18AAP inh	IDE inh	ALR H2O2 inh	CaV13 FRET inh	IDE inh confirm	HEK293 tox
COc1ccc(C(=O)Nc2cccc(-c3ccc4nncn4n3)c2)cc1OC	7	-14	5	4	3	-15	nt	nt
Cc1cc(Cl)ccc1C(O)c1ncc(-c2ccc(Cl)cc2)[nH]1 (stereo not drawn)	nt	nt	nt	nt	nt	-7	nt	nt
COc1cc2cc(C(=O)N/N=C/c3ccccc3Cl)[nH]c2cc1OC	-12	4	7	17*	-1	-13	5	17
COc1ccc(N2CCN(C(=O)CCC(=O)N3CCOc4ccc(Cl)cc43)CC2)cc1	-4	9	9	4	69	-6	nt	nt
CCOc1cc(/C=C(/C#N)C(=O)Nc2ccc(O)cc2)cc(Br)c1O	-58	-10	-4	38*	99*	nt	75*	57*
COc1ccc2[nH]c3c(c2c1)CCN1C(=O)C(CC(=O)NCc2cccc(C(F)(F)F)c2)C[C@H](C(=O)N(C(C)C)C(C)C)[C@@]31C (stereo partly drawn)	1	nt	nt	nt	nt	-5	nt	nt
O=C1NCCN/C1=C\C(=O)c1ccc(Cl)cc1	nt	27	-10	1	-6	-5	nt	nt
Cc1ccc(N2CCN(C(=S)c3ccc(N(C)C)cc3)CC2)cc1	-3	-4	9	5	18	-5	nt	nt
COCCN(CCOC)S(=O)(=O)c1ccc(NC(=O)c2cnccn2)cc1	-2	-1	-8	13	-14	-5	nt	nt
CC(=O)Nc1sc2c(c1-c1nc3ccccc3s1)CN(C(C)C)CC2	-10	nt	nt	30*	-43	-6	5	95*
CCOc1ccc(Cl)cc1/C=N/NC(=O)CNC(=O)c1ccccc1	-6	8	4	26*	4	-6	6	15
Cc1nc(CC(C)C)cc(C(=O)N2CCCC(Nc3ccc(C)c(C)c3)C2)n1 (stereo not drawn)	4	-20	5	0	?	-5	nt	nt
c1ccc2c(c1)[nH]c1c(N3CCOCC3)ncnc12	-12	-4	0	18*	-15	-6	8	20
Cc1cc(N2CCN(c3nc4ccccc4s3)CC2)n2ncnc2n1	-25	-1	2	17*	-2	-8	6	75*
CCN1CCN(c2ccc(S(=O)(=O)N3CCCCC3)cc2NC(=O)COc2cc(C)ccc2Cl)CC1	4	-9	nt	-1	nt	nt	nt	nt
O=C(O)c1ccc(N/N=C/C=C/c2ccc([N+](=O)[O-])o2)cc1	-47	-10	12	50*	12	-6	73*	8
COCCNC(=O)/C(C#N)=C/c1ccc(N2CCOCC2)o1	-16	-5	16	16*	nt	-5	16	7
CC(=O)N(Cc1cccs1)Cc1cc2ccc(C)c(C)c2nc1Cl	-2	-8	-1	0	6	-9	nt	nt
O=C(NC1CCCC1)C(c1ccc(Cl)cc1)N1CCc2ccccc21 (stereo not drawn)	8	7	1	0	12	-6	nt	nt
Cc1ccc(S(=O)(=O)NCCC(=O)Nc2nccs2)cc1	2	13	-15	0	-9	5	nt	nt
Cc1ccc(S(=O)(=O)N(C)c2cccc3c2S(=O)(=O)N([C@H](C)c2ccccc2)C[C@@H](COCc2ccccc2)O3)cc1	nt	nt	nt	nt	nt	-9	nt	nt
CCNC(=S)N1CCN(c2nc(-c3ccc(F)cc3)cs2)CC1	-16	-4	0	19*	-13	-19	6	15
CCN(CC)c1ccc(/C=C2/C(=O)c3ccc(C(=O)O)cc3C2=O)cc1	-71	nt	19	138*	98*	-17	26*	16
COc1cccc2c1C(=O)C=C(C)C2=O	-18	-27	3	34*	-6	-6	72*	34*
COCCNC(=S)N1CCN(c2nc(-c3ccc(Cl)cc3)cs2)CC1	-18	17	3	17*	-4	-3	11	15
SMILES	IDE cell activ	PolyA inh	PfM18AAP inh	IDE inh	ALR H2O2 inh	CaV13 FRET inh	IDE inh confirm	HEK293 tox
COC(=O)c1cc(=O)n(-c2ccccc2)c(=Nc2ccccc2)s1	5	-5	16	4	4	-7	nt	nt
COc1ccc(NS(=O)(=O)c2cc(N)ccc2N2CCCC2)cc1	6	nt	nt	8	32	-7	nt	nt
CC(=O)NN1C(=O)/C(=C\c2ccc(O)cc2)SC1=S	-73	-2	18	36*	99*	-22	89*	8
CC(=O)Oc1c(-c2ccc(Br)o2)oc2ccccc2c1=O	-55	21	6	57*	56	-12	74*	13
CNC(=S)N1CCN(c2nc(-c3ccc(Cl)cc3)cs2)CC1	-13	-42	2	18*	-13	-2	8	23*
Cc1csc2c(N3CCN(C(=O)Nc4ccc(Cl)c(Cl)c4)CC3)ncnc12	-21	2	-2	21*	-5	-3	9	9
O=C1c2ccccc2C(=O)N1c1ccccc1	4	nt	nt	nt	nt	nt	nt	nt
O=c1c(Cl)c(NCc2ccccc2Cl)cnn1C12CC3CC(CC(C3)C1)C2	-30	-27	2	34*	-6	-4	19*	40*
COc1ccc(/C=C/C(=O)C2C(=O)C=C(C)OC2=O)cc1O (stereo not drawn)	-12	10	10	28*	?	-9	9	20
C=CCN1C(=O)[C@@H]2Cc3c([nH]c4ccccc34)C(c3ccc(O)cc3)N2C1=S (stereo partly drawn)	-40	5	18	25*	nt	nt	15	22*
C[C@@H](CSc1ccc(Br)cc1)CN1CC[C@H](O)CCC1=O	-12	nt	nt	5	-2	-5	nt	nt
CC(C)NS(=O)(=O)c1ccc(NC(=S)NC(=O)c2ccc(-c3ccccc3)cc2)cc1	-49	-10	3	39*	-24	-3	25*	37*
CSc1cccc(N2CC(C(=O)Nc3ccccc3N3CCCC3)CC2=O)c1 (stereo not drawn)	-4	11	nt	16*	2	-6	6	7
O=C(/C=C/c1cccnc1)c1ccc(NC(=O)c2cccc(Br)c2)cc1	-17	6	9	8	11	-4	nt	nt
O=C(c1ccc(Cl)cc1Cl)N1CCN(c2ccc(N3CCOCC3)nn2)CC1	0	13	nt	7	4	-5	nt	nt
Cc1ccccc1NC(=S)NCCO	0	16	-3	3	-11	-3	nt	nt
Cc1ccc(-n2c(SCC(=O)N3CCOCC3)nnc2-c2cccnc2)cc1C	-12	0	3	19*	-3	nt	6	8
Cn1c(C(=O)N(Cc2ccccc2)Cc2cccs2)cc2sccc21	5	10	1	-3	0	-10	nt	nt
CCOC(=O)N1CCN(C(=O)c2cccn3c(=O)c4cc(Cl)ccc4nc23)CC1	-7	-2	4	16*	-1	-7	8	4
